# Experiment: binders from COS7 lysate, DM2A8 probe, primary screen, torsin A project, cell lysate, small-molecule microarray, fluorescence 635/667 (AID 1065)
# Conditions: higher = more signal, COS7 lysate expressing mutant human TOR1A
row,SMILES,composite z-score
1,CCC(CC)C(O)C1C=CC2C(=O)N(C)C(=O)C2N1N1CCCCC1 (centres undefined),0.816
2,CCCC[C@@H]1C[C@H]1[C@@H](NC(=O)c1ccc(C(F)(F)F)cc1)c1ccc(C(=O)OC)cc1,2.4
3,C=CCN1C(=O)[C@]2(O[C@H](CCn3cc([C@H](O)c4ccccc4)nn3)[C@@H]([Si](C)(C)c3ccc(OC)cc3)[C@@H]2C)c2cc(N3C(=O)c4cccc5cccc3c45)ccc21,-0.111
4,COc1ccc([Si](C)(C)[C@H]2[C@H](CCO)O[C@@]3(C(=O)N(Cc4ccccc4)c4ccc(N(C=O)c5ccccc5)cc43)[C@@H]2C)cc1,0.242
5,COCCOC(=O)N1C(=O)[C@@]2(c3cc(C#Cc4ccc(OC)cc4)ccc31)[C@H](C(=O)Nc1nc3ccccc3s1)[C@H]1C(=O)O[C@H](c3ccccc3)[C@H](c3ccccc3)N1[C@@H]2c1ccccc1OCCO,0.444
6,CN(C)C(=O)[C@]1(Cc2ccccc2)N=C(c2ccc(OCCCO)cc2)O[C@@H]1c1ccccc1,0.984
7,CCCCC(=C=CC[C@H](O)c1ccc(OCCO)cc1)C[C@H](O)c1ccccn1,0.342
8,Cc1ccc(S(=O)(=O)N2[C@@H](c3ccccc3)C(C(=O)O)=CC[C@H]2c2ccc(C#N)cc2)cc1,-0.198

# Experiment: binders of probe aFGF2 on microarray, primary screen, stem cell growth factor project, biochemical, small-molecule microarray, fluorescence 635/667 (AID 1067);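 also: measures binding of biotinylated aFGF2 protein to printed compounds on slides; z-score merges feature fluorescence and signal-to-noise across triplicate slides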
# Conditions: higher = more signal
row,SMILES,composite z-score
1,CC(C)C[C@@H]1NC(=O)[C@@]23C(=O)N[C@@H](Cc4ccccc4)C2[C@H](C)[C@@]2(C)O[C@H]2C3/C=C/C/C=C\CNC(=O)[C@@H](CC(C)C)NC1=O (some centres undefined),-0.0878
2,C=CCC(OC(C)=O)[C@@H]1[C@@H](N(Cc2ccc(-c3cccc(C(F)(F)F)c3)o2)C(=O)c2cccc3ccccc23)c2cc(OCCCO)ccc2N1C(=O)c1ccc2ccccc2c1 (some centres undefined),-0.0909
3,O=C1OCCC/C=C\[C@H]2OC34C=CCN(Cc5ccccc5)C(=O)[C@H]3N(CCCCCO)C(=O)[C@@H]4C12 (some centres undefined),-0.147
4,CCCC=C(CCC)[C@@H](NC(=O)c1ccccc1)c1ccc(C(=O)OC)cc1,0.502
5,COC(=O)[C@@]1(Cc2ccc(F)cc2)[C@H]2c3cc(C(=O)N4CCCC4)n(CCO)c3C[C@H]2CN1C(=O)c1ccccc1,0.153
6,COCCCNC(=O)[C@@]1(Sc2ccc(C)cc2)CC(=O)N(C2CCCCC2)[C@@H]1c1ccc(CO)cc1I,0.0442
7,COc1ccc([Si](C)(C)[C@H]2[C@H](CCO)O[C@@]3(C(=O)N(Cc4ccc(N5CCOC5=O)cc4)c4ccccc43)[C@@H]2C)cc1,-0.137
8,C=CCNC(=O)[C@@H]1[C@H]2C(=O)O[C@H](c3ccccc3)[C@H](c3ccccc3)N2[C@H](c2ccccc2OCCO)[C@@]12C(=O)N(C(=O)OCCOC)c1ccc(C#CCCO)cc12,0.0645
9,COCCOC(=O)N1C(=O)[C@@]2(c3ccccc31)[C@H](C(=O)N1CCCCCCC1)[C@H]1C(=O)O[C@H](c3ccccc3)[C@H](c3ccccc3)N1[C@@H]2c1ccc(O)cc1,0.904
10,CCCCC(=C=CC[C@@H](O)c1cccc(OCCO)c1)CCO,-0.057
11,O=C(NCC(F)(F)F)[C@@H]1c2ccccc2C(=O)N(CC23CC4CC(CC(C4)C2)C3)[C@H]1c1ccc(CO)cc1,-0.0549
12,C=CCC(OC(C)=O)[C@@H]1[C@@H](N(Cc2cccc3ccccc23)C(=O)c2ccc(C)cc2)c2cc(OCCCO)ccc2N1C(=O)c1ccc2ccccc2n1 (some centres undefined),0.01
13,CC#CCO[Si](C#CCCCCCC)(C(C)C)C(C)C,-0.24
14,CC(C)(C)OC(=O)CC[C@]1(C(N)=O)N=C(c2ccc(OCCCO)cc2)O[C@H]1c1ccccc1CN=[N+]=[N-],0.191
15,COc1ccc(CCNC(=O)[C@@]2(C)c3ccccc3C(=O)N(Cc3cc(C(F)(F)F)cc(C(F)(F)F)c3)[C@H]2c2ccc(CO)cc2)cc1,0.383
16,CN(C)CCCC[C@@H]1NC(=O)[C@@H]2C[C@H](C(=O)NCCCCCCNC(=O)CS)[C@H](c3cccc(OCCO)c3)N2C1=O,-0.0621
17,COCCCNC(=O)[C@@H]1c2ccccc2C(=O)N(C2CCCCC2)[C@H]1c1ccc(CO)cc1,-0.105
18,COC(=O)C1=CC(CCCO)=CC(C2CC2)N(Cc2cccc(OC(F)(F)F)c2)C=C1C(=O)OC (centres undefined),-0.0265
19,C=C(C(=O)CC[C@@H](OC(C)=O)c1cccc(OCCO)c1)C(C)C,-0.0996
20,COc1ccc([Si](C)(C)[C@@H]2[C@@H](CC(=O)N(CCO)Cc3ccccc3)O[C@]3(C(=O)N(Cc4ccc(N5CCC5=O)cc4)c4ccccc43)[C@H]2C)cc1,-0.0226
21,CC(C)CNC(=O)[C@@H]1c2ccccc2C(=O)N(CC23CC4CC(CC(C4)C2)C3)[C@H]1c1ccc(CO)cc1,-0.0056

# — PubChem BioAssay
